# According to the supplement of paper PMC7366291:
# Where a name gives a salt, the structure may show the parent alone. ± gives the standard deviation of the averaged measurements.
# System: Danio rerio Tg(wt1b:EGFP) embryo, pronephros
# Assay: glomerular width (mean of left and right), fold change vs DMSO control; higher = wider glomerulus
# Conditions: 25 µM; exposure: 24-48 hpf
# Outline: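 Dechorionated Tg(wt1b:EGFP) zebrafish embryos were incubated at 28.5°C from 24 to 48 hpf with 25 μM compound in HEPES-buffered E3 containing 0.5% DMSO and 0.003% PTU. Distances and angles between 16 manually set points on maximum projections of dorsal pronephros images were measured in Fiji, with values over 2 SD from the feature mean excluded. Each feature is a fold change relative to the mean of same-day DMSO-treated embryos.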
row,SMILES,glomerular width
1,CC(C)(C)NC[C@@H](O)COc1cccc2c1CCCC2=O [(+) -Levobunolol hydrochloride],0.935 ± 0.054
2,CC1(C)S[C@@H]2[C@H](NC(=O)[C@H](NC(=O)N3CCNC3=O)c3ccccc3)C(=O)N2[C@H]1C(=O)O [Azlocillin sodium salt],1.01 ± 0.023
3,CO/N=C(\C(=O)N[C@@H]1C(=O)N2C(C(=O)O)=C(C[N+]3(C)CCCC3)CS[C@H]12)c1csc(N)n1 [Cefepime hydrochloride],1.01 ± 0.018
4,O=C1CCc2ccc(OCCCCN3CCN(c4cccc(Cl)c4Cl)CC3)cc2N1 [Aripiprazole],0.888 ± 0.06
5,COc1cc(C(=O)OCCCN2CCCN(CCCOC(=O)c3cc(OC)c(OC)c(OC)c3)CC2)cc(OC)c1OC [Dilazep dihydrochloride],0.986 ± 0.055

# System: Danio rerio Tg(wt1b:EGFP) embryo, pronephros
# Assay: fraction of imaged embryos annotated as normal kidney; higher = less nephrotoxic; extreme values may be limits of the assay
# Conditions: 25 µM; exposure: 24-48 hpf
# Outline: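 Embryos of the Tg(wt1b:EGFP) zebrafish line were dechorionated and held in 12-well plates with 25 μM compound in 0.5% DMSO and 5 mM HEPES-buffered E3 containing 0.003% PTU, from 24 to 48 hpf at 28.5°C. Larvae were then anaesthetised with tricaine, set dorsal side up in agarose-filled 96-well plates, and their pronephroi imaged by widefield fluorescence at 470 nm over 10 z-slices. Each value is the fraction of embryos per treatment placed in the normal-kidney category after manual annotation of maximum projections.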
row,SMILES,fraction of imaged embryos annotated as normal kidney
1,CC(=O)NCCCS(=O)(=O)O [Acamprosate calcium],0.75
2,CC(C)NNC(=O)c1ccncc1 [Iproniazide phosphate],1
3,C=C1C(=O)O[C@H]2[C@H]1CC/C(C)=C/CC[C@@]1(C)O[C@@H]21 [Parthenolide],0.364
4,CN(C)CC/C=C1\c2ccccc2CSc2ccccc21 [Dosulepin hydrochloride],0.833
5,Nc1ccc(O)c(C(=O)O)c1 [Mesalamine],0.917
6,O=C(Oc1cccc2cccnc12)c1ccccc1 [Benzoxiquine],0.0833
7,CCC(=O)O[C@@H](O[P@](=O)(CCCCc1ccccc1)CC(=O)N1C[C@H](C2CCCCC2)C[C@H]1C(=O)O)C(C)C [Fosinopril],0.7
8,C[C@]12CC[C@@H]3c4ccc(O)cc4CC[C@H]3[C@@H]1CC[C@@H]2O [Estradiol-17 beta],0.167
9,C#C[C@]1(O)CC[C@H]2[C@@H]3CCC4=Cc5oncc5C[C@]4(C)[C@H]3CC[C@@]21C [Danazol],0
10,CC(NCCC(c1ccccc1)c1ccccc1)c1ccccc1 (stereo not given) [Fendiline hydrochloride],0.727
11,NC(Cc1cc(I)c(Oc2cc(I)c(O)c(I)c2)c(I)c1)C(=O)O (stereo not given) [Thyroxine (L)],0.75
12,CC(C)NC[C@H](O)COc1cccc2ccccc12 [(S)-propranolol hydrochloride],0.75
13,OC(CCN1CCCC1)(c1ccccc1)C1CCCCC1 (stereo not given) [Procyclidine hydrochloride],0.833
14,c1cnc(N2CCN(Cc3ccc4c(c3)OCO4)CC2)nc1 [Piribedil hydrochloride],0.833
15,NS(=O)(=O)c1cc(C(=O)O)cc(N2CCCC2)c1Oc1ccccc1 [Piretanide],0.917
16,C[C@@H]1C[C@H]2[C@@H]3CCC4=CC(=O)C=C[C@]4(C)[C@@]3(Cl)[C@@H](O)C[C@]2(C)[C@@]1(OC(=O)c1ccco1)C(=O)CCl [Mometasone furoate],0.455
17,Nc1c(Br)cc(Br)cc1CN[C@H]1CC[C@H](O)CC1 [Ambroxol hydrochloride],1
18,O=C(c1ccc(F)cc1)C1CCN(CCn2c(=O)[nH]c3ccccc3c2=O)CC1 [Ketanserin tartrate hydrate],0.833
19,CCN(CC)CCCC(C)Nc1c2ccc(Cl)cc2nc2ccc(OC)cc12 (stereo not given) [Quinacrine dihydrochloride hydrate],0.75
20,CC(=O)NS(=O)(=O)c1ccc(N)cc1 [Sulfacetamide sodic hydrate],1

row,SMILES,fraction of imaged embryos annotated as normal kidney
1,"CC(C)NCC(O)c1ccc(O)c(O)c1 (single isomer, unassigned; (+)) [(+)-Isoproterenol (+)-bitartrate salt]",0.833
2,Clc1ccc(C(Cn2ccnc2)OCc2ccsc2Cl)c(Cl)c1 (stereo not given) [Tioconazole],0.417
3,CCCCC(C)(O)C/C=C/[C@H]1[C@H](O)CC(=O)[C@@H]1CCCCCCC(=O)OC (mixture of isomers) [Misoprostol],1
4,CC(=O)/N=c1/sc(S(N)(=O)=O)nn1C [Methazolamide],0.636
5,Cc1cccc(C)c1NC(=O)CN1CCN(CCCC(c2ccc(F)cc2)c2ccc(F)cc2)CC1 [Lidoflazine],0.167
6,C[C@@H]1CN(c2c(F)c(N)c3c(=O)c(C(=O)O)cn(C4CC4)c3c2F)C[C@H](C)N1 [Sparfloxacin],1
7,Nc1nc(CC(=O)Nc2ccc(CCNC[C@H](O)c3ccccc3)cc2)cs1 [Mirabegron],0.833
8,CCN(CC)CCOC(=O)c1ccc(N)cc1 [Procaine hydrochloride],0.667
9,O=C(COc1ccc(Cl)cc1)N1CCN(Cc2ccc3c(c2)OCO3)CC1 [Fipexide hydrochloride],0.75
10,Cc1cn([C@H]2C=C[C@@H](CO)O2)c(=O)[nH]c1=O [Stavudine],1
11,CCN(CC)C(=O)/C(C#N)=C/c1cc(O)c(O)c([N+](=O)[O-])c1 [Entacapone],0.583
12,CC(C)(Oc1ccc(CCNC(=O)c2ccc(Cl)cc2)cc1)C(=O)O [Bezafibrate],0.917
13,C#CCN(C)CCCOc1ccc(Cl)cc1Cl [Clorgyline hydrochloride],1
14,Cc1[nH]cnc1CN1CCc2c(c3ccccc3n2C)C1=O [Alosetron hydrochloride],0.917
15,O=C(NCC1CCCCN1)c1cc(OCC(F)(F)F)ccc1OCC(F)(F)F (stereo not given) [Flecainide acetate],0.75
16,CC(C)(C)NC[C@@H](O)COc1cccc2c1CCCC2=O [(+) -Levobunolol hydrochloride],0.75
17,CC1(C)S[C@@H]2[C@H](NC(=O)[C@H](NC(=O)N3CCNC3=O)c3ccccc3)C(=O)N2[C@H]1C(=O)O [Azlocillin sodium salt],0.5
18,CO/N=C(\C(=O)N[C@@H]1C(=O)N2C(C(=O)O)=C(C[N+]3(C)CCCC3)CS[C@H]12)c1csc(N)n1 [Cefepime hydrochloride],0.917
19,O=C1CCc2ccc(OCCCCN3CCN(c4cccc(Cl)c4Cl)CC3)cc2N1 [Aripiprazole],1
20,COc1cc(C(=O)OCCCN2CCCN(CCCOC(=O)c3cc(OC)c(OC)c(OC)c3)CC2)cc(OC)c1OC [Dilazep dihydrochloride],0.75
